For 28 molecules, z-score results are on record in PubChem BioAssay.
Also: test concentration not given here.

The nature of the first assay: compound effects on differentiated 3T3-L1 adipocyte viability – cell-based, 3T3-L1 adipocytes, calcein-AM fluorescence, 48 h, basal, profiling panel (AID 1163). The note with it: 3T3-L1 adipocytes viability, higher = more signal.
For `CN(C)CCCNC(=O)[C@@H]1c2ccccc2C(=O)N(Cc2ccc(OC(F)(F)F)cc2)[C@H]1c1ccc(CO)cc1`, the z-score is 1.91.
Consider `COCCCNC(=O)[C@@]1(Sc2ccc(C)cc2)CC(=O)N(C2Cc3ccccc3C2)[C@@H]1c1ccc(CO)cc1I`, for which the z-score is -0.175.
On to `CCCCC(CC)C(O)C1C=CC2C(=O)N(c3ccccc3)C(=O)C2N1Nc1ccc([N+](=O)[O-])cc1` (stereo not drawn), for which the z-score was -0.0969.
As for `CC(C)C(=C=CC[C@@H](O)c1ccccc1OCCO)C[C@@H](O)COCc1ccccc1`, the z-score was 0.435.
As for `C[C@H]1C2=C3C(CC[C@H]4C(OCc5ccc(F)cc5C(F)(F)F)OC[C@](C)([C@@H]34)N(C(=O)OC(C)(C)C)C2)C2COC(=O)OCC21` (stereo partly drawn), the z-score is 0.338.
For the molecule `CCOC(=CC(=O)OC)CC(O)c1cccc(Cl)c1` (stereo not drawn), the z-score is 0.342.
Still for that read-out and setting: next, `COc1cc(OC)c(C(O)C2C=CC3C(=O)N(c4ccccc4)C(=O)C3N2Nc2ccc(C#N)cc2)cc1Br` (stereo not drawn): -0.693; `CN(C)CCCNC(=O)[C@@H]1c2ccccc2C(=O)N(CC23CC4CC(CC(C4)C2)C3)[C@H]1c1ccc(CO)cc1`: 0.195; `COc1cc2c(cc1OC)CN(C(=O)[C@H]1[C@@H]3C(=O)O[C@@H](c4ccccc4)[C@@H](c4ccccc4)N3[C@@H](c3ccc(OCCO)cc3)[C@]13C(=O)Nc1ccc(C#CCCO)cc13)CC2`: -0.16.
Same read-out and setting: next, `COCCOC(=O)N1C(=O)[C@@]2(c3cc(C#CC4=CCCCC4)ccc31)[C@H](c1ccccc1OCCO)N1[C@H](c3ccccc3)[C@H](c3ccccc3)OC(=O)[C@H]1[C@@H]2C(=O)N1CCc2cc(OC)c(OC)cc2C1`: 0.186.

Another assay can be described thus: compound effects on hepatocellular carcinoma cell viability – HepG2, calcein-AM fluorescence, 48 h, basal, profiling panel (AID 1164). Particulars: higher = more signal.
As to `C=CC[C@@]12N=C(c3ccc(OCCCO)cc3)O[C@@H]1c1ccccc1N(CCS(=O)(=O)c1ccccc1)C2=O`, the z-score was 1.05.
Consider `CN(C)CCCNC(=O)[C@@]1(C)c2ccccc2C(=O)N(Cc2cc(C(F)(F)F)cc(C(F)(F)F)c2)[C@H]1c1ccc(CO)cc1`, for which the z-score was 0.221.
The same measure, in the same setting: next, `CC(C)NC(=O)[C@@]1(C)c2ccccc2C(=O)N(C(C)C)[C@H]1c1ccc(CO)cc1`: -0.335; `O=C(N1CCCCC1)[C@@]1(Cc2ccccc2)COC(c2ccc(OCCCO)cc2)=N1`: -0.159; `O=C1C[C@@](C(=O)NCC(F)(F)F)(c2ccc([N+](=O)[O-])cc2)[C@@H](c2ccc(CO)cc2)N1C1CCCCC1`: 0.268.
In the case of `O=C1c2ccccc2[C@](Cc2ccccc2I)(C(=O)NCc2ccccc2)[C@H](c2ccc(CO)cc2)N1C1CCCCC1`, the z-score was -0.36.
On to `C=CC[C@@]1(C(=O)N2CCCCC2)N=C(c2ccc(OCCCO)cc2)O[C@@H]1c1ccccc1`, for which the z-score is 0.292.
Take `C=CCOC(=O)[C@@H]1[C@H]2C(=O)O[C@H](c3ccccc3)[C@H](c3ccccc3)N2[C@H](c2ccc(OCCOC(=O)[C@H]3C[C@H]4C(=O)N[C@@H](CCCC[N+](C)(C)C)C(=O)N4[C@H]3c3ccc(O)cc3)cc2)[C@@]12C(=O)Nc1ccc(I)cc12`: the z-score was -0.591.
In the case of `C[C@H]1ON(c2ccc(C(=O)OC(C)(C)C)cc2)[C@@H](c2ccc(O)cc2)[C@@H]1C(=O)N1C(=O)OC[C@@H]1c1ccccc1`, the z-score was -2.97.
The same measure, in the same setting: to `Cc1c(NC(=O)/C(C#N)=C/C=C/c2ccccc2[N+](=O)[O-])c(=O)n(-c2ccccc2)n1C` belongs -1.71.
Turning to `CC(C)(C)OC(=O)CC[C@]1(C(=O)NCCN2CCOCC2)N=C(c2ccc(OCCCO)cc2)O[C@H]1c1ccccc1N=[N+]=[N-]`, the z-score is 0.309.
`CCOC(=O)[C@H]1C/C=C/C[C@H](C(=O)OCC)C(=O)O[C@H]2[C@@H](OC)O[C@H](CO)[C@@H](OC(=O)Nc3ccc(OC)cc3)[C@@H]2OC1=O`: the z-score is 1.12.
With `O=C1NC(=O)C2C1C=CC(C(O)c1c(F)cccc1Cl)N2Nc1ccccn1` (stereo not drawn), the z-score is 0.0038.
On to `COc1ccc([Si](C)(C)[C@@H]2[C@@H](CCO)O[C@]3(C(=O)N(Cc4cccc(N5C(=O)c6ccccc6Oc6ccccc65)c4)c4ccccc43)[C@H]2C)cc1`, for which the z-score is -3.38.
Take `Cc1ccc(S[C@]2(C(=O)NCc3ccccc3)CC(=O)N(C(C)C)[C@@H]2c2ccc(CO)cc2I)cc1`: the z-score is -0.274.
As to `CC(C)CCC[C@@H](C)[C@H]1CC[C@@]2(C)C3=C(CC[C@]12C)[C@@]1(C)CC[C@H](OC(=O)c2ccc(Br)cc2)C(C)(C)C1CC3` (stereo partly drawn), the z-score is 2.04.
Same read-out and setting: next, `NC(=O)N1C(=O)C2C(C1=O)C1C=C(c3ccc(CO)cc3)C2C(C2CC2)N1Cc1sc2ccccc2c1Cl` (stereo not drawn): 0.197.
Take `C=CCN1C(=O)[C@@]2(O[C@@H](CCn3cc([C@H](O)c4ccccc4)nn3)[C@H]([Si](C)(C)c3ccc(OC)cc3)[C@H]2C)c2ccccc21`: the z-score was -1.49.
